Hits are enriched below; roughly 2.3% of the tested compounds scored in any of these assays.
M1 ag – agonists of human M1 muscarinic receptor; AID 588814; P11229; actives 0.33% (n = 360,000); CHO-K1 hM1, Fluo-8 calcium fluorescence, agonist mode; 0% DMSO, 100% acetylcholine EC100; activation, % at 3 µM;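 active means activation above the run's mean compound activation plus 3 SD, cut at about 16% in these data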;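 further: peak over basal fluorescence ratio within a 140 s kinetic read after compound addition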
Target sequence (P11229 whole entry, looked up): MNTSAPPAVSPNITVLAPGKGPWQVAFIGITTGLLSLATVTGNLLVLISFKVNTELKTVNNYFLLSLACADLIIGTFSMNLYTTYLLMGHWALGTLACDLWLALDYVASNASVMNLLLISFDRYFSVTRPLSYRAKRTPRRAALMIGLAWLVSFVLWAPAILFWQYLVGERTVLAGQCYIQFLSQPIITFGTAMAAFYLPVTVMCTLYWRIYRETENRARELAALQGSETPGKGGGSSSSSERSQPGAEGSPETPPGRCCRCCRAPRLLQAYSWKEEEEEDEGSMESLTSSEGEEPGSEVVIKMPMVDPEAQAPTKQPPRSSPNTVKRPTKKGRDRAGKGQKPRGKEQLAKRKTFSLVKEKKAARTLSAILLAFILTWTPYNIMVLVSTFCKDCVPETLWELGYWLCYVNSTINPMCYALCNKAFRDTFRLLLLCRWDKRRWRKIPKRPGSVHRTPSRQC
M1 PAM parental – counter-screen for M1 PAMs: effect in parental CHO-K1 cells; ATP EC20, Fluo-8 calcium fluorescence; 0% at ATP EC20, 100% at ATP max; activation, % at 3 µM; actives 0.02% (n = 360,000); AID 602247;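 active means activation above the run cutoff, the mean activation of all test compounds plus 3 SD, cut at about 40% in these data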;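 further: peak over basal fluorescence ratio in a 140 s read after ATP addition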
CHO-K1 Ca antag – nonselective inhibitor or artifact in parental CHO-K1 cells; ATP-induced calcium, Fluo-8 fluorescence; inhibition, % at 3 µM; actives 0.6% (n = 360,000); AID 602250;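 active means inhibition above a per-plate cutoff, the plate's mean sample inhibition plus 3 SD, cut at about 24% in these data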;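 further: 0% = DMSO plus EC80 ATP and 100% = DMSO alone without ATP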
CHRM1 antagonist – human CHRM1 antagonism; P11229; CHO-K1 hM1, Fluo-8 calcium fluorescence, ACh EC80 antagonist; inhibition, % at 3 µM; actives 1.3% (n = 360,000); AID 588852;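 active means percent inhibition above its own plate's cutoff, namely the mean of that plate's compound wells plus 3 SD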;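 further: peak over basal fluorescence ratio during 140 s after agonist addition; 0% = ACh EC80 plus DMSO and 100% = DMSO alone without agonist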
M1 ag parental – M1 agonist counterscreen hit in parental CHO-K1 cells; Fluo-8 calcium fluorescence; scaled to maximal ATP response, vehicle zero; activation, % at 3 µM; actives 0.48% (n = 360,000); in the data active means activation above about 15%;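 further: untransfected CHO-K1 host cells lacking M1 receptor as counterscreen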
CHRM1 PAM – potentiates human M1 receptor response to acetylcholine. P11229. CHO-K1 hM1, Fluo-8 calcium fluorescence, ACh EC20; 0% = ACh EC20, 100% = maximal ACh. activation, % at 3 µM. actives 0.088% (n = 360,000); in the data active means activation above about 19%, passing the limit was not always enough
* marks the source's active call; other numbers are inactive results.

Screening O=C(CC12CC3CC(CC(Br)(C3)C1)C2)NC1CCCC1 returned M1 ag -15, M1 PAM parental 18, CHO-K1 Ca antag -20, CHRM1 antagonist 55*, M1 ag parental 1 and CHRM1 PAM -37.
Screening O=C(NC(c1ccccc1)c1cnccn1)C1CCN(CCCOc2ccccc2)CC1 (stereo not drawn) returned M1 ag -9, M1 PAM parental -12, CHO-K1 Ca antag 0, CHRM1 antagonist 11, M1 ag parental 0 and CHRM1 PAM -7.
Cc1ccc(Nc2nc(-c3c(C)nc4ncccn34)cs2)cc1 was read as M1 ag -4, M1 PAM parental 23, CHO-K1 Ca antag -13, CHRM1 antagonist -9, M1 ag parental 5 and CHRM1 PAM 5.
`Cc1cc(C)c(S(N)(=O)=O)c(C)c1N(C)S(=O)(=O)c1ccccc1` gave M1 ag -4, M1 PAM parental 23, CHO-K1 Ca antag -15, CHRM1 antagonist -4, M1 ag parental 2 and CHRM1 PAM 10.
For C=CCn1c(SCCOC)nc2c1c(=O)[nH]c(=O)n2C the results were M1 ag -4, M1 PAM parental 22, CHO-K1 Ca antag -9, CHRM1 antagonist -10, M1 ag parental 1 and CHRM1 PAM 6.
For O=C1CN(CC(=O)Nc2ccc(SC(F)F)cc2)CCN1 the results were M1 ag -1, M1 PAM parental -16, CHO-K1 Ca antag 27*, CHRM1 antagonist 10, M1 ag parental -1 and CHRM1 PAM -7.
CCOc1ccc(S(=O)(=O)Nc2nc3ccc(OC)cc3s2)cc1 was read as M1 ag -2, M1 PAM parental 9, CHO-K1 Ca antag 0, CHRM1 antagonist 5, M1 ag parental 0 and CHRM1 PAM 1.
Screening O=C(Nc1ccc(N2CCCC2)cc1)c1ccc(Cl)cc1Cl returned M1 ag -6, M1 PAM parental 1, CHO-K1 Ca antag -3, CHRM1 antagonist -11, M1 ag parental 0 and CHRM1 PAM 7.
`CCCC[C@@H]1CNCCN1CCc1cc(C(F)(F)F)cc(C(F)(F)F)c1` gave M1 ag -12, M1 PAM parental 10, CHO-K1 Ca antag -6, CHRM1 antagonist 34*, M1 ag parental 0 and CHRM1 PAM -27.
`CC1CC(C)CN(CCOCCSc2ccccc2)C1` (stereo not drawn) gave M1 ag -7, M1 PAM parental 9, CHO-K1 Ca antag 6, CHRM1 antagonist 1, M1 ag parental 1 and CHRM1 PAM -18.
S=C1N(c2ccccc2)C(c2ccc(Cl)cc2)N2CCCN12 (stereo not drawn) was read as M1 ag -7, M1 PAM parental 7, CHO-K1 Ca antag -3, CHRM1 antagonist 96*, M1 ag parental 0 and CHRM1 PAM -21.
For CCCC(=O)NC(=S)N1CCN(c2ccc([N+](=O)[O-])cc2)CC1 the results were M1 ag -4, M1 PAM parental -11, CHO-K1 Ca antag 25*, CHRM1 antagonist 11, M1 ag parental 0 and CHRM1 PAM -7.
For O=C(CSc1nnc(-c2cccnc2)n1-c1ccc(SC(F)F)cc1)N1CCCc2ccccc21 the results were M1 ag -8, M1 PAM parental -13, CHO-K1 Ca antag 24*, CHRM1 antagonist 2, M1 ag parental 0 and CHRM1 PAM 8.
Screening CCOC(=O)c1ccn(CSc2c(F)c(F)cc(F)c2F)n1 returned M1 ag -2, M1 PAM parental -12, CHO-K1 Ca antag 21, CHRM1 antagonist 33*, M1 ag parental 0 and CHRM1 PAM -14.
`CN1CCN(c2ccccc2/C=C2/C(=O)Nc3ccccc32)CC1` gave M1 ag -11, M1 PAM parental 10, CHO-K1 Ca antag -5, CHRM1 antagonist 89*, M1 ag parental 0 and CHRM1 PAM -30.
For Cc1cc2c(NC(=O)Nc3ccc(C(F)(F)F)cc3)cccc2nn1 the results were M1 ag 5, M1 PAM parental -26, CHO-K1 Ca antag 32*, CHRM1 antagonist 8, M1 ag parental 5 and CHRM1 PAM -3.
`C[C@@H]1CN([C@H](C)CO)C(=O)Cc2cc(NC(=O)Nc3ccccc3)ccc2O[C@@H]1CN(C)C(=O)Nc1ccc2c(c1)OCO2` gave M1 ag 6, M1 PAM parental 11, CHO-K1 Ca antag -13, CHRM1 antagonist 3, M1 ag parental 0 and CHRM1 PAM 16.
